In the library only some 2.4% were active in any assay of this set; here they are far more common.
D2 PAM-1: potentiates the human D2 dopamine receptor allosterically; P14416; DiscoveRx D2 beta-arrestin cells, luminescence, 90 min; 100% = 57 uM dopamine signal; potentiation, % (test concentration not listed); 360,000 tested, 0.23% active; in the data active = potentiation above about 50%; inconclusive = mostly about 30% to 49%
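D2 cells co-treated with compound plus 50 nM dopamine (EC20) for 90 min at 37 deg C to detect potentiation. Beta-arrestin recruitment was read as enzyme-fragment luminescence after 1 h at ambient temperature. Full response was set by 57 uM dopamine.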
D2 ag-1: agonists of human D2 dopamine receptor; P14416; HEK293 T-REx D2 cells, calcium flux agonist mode; activation, % at 2 µM; 340,000 tested, 0.53% active; AID 485358;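 active = activation over 3 SD above normal in the single-dose calcium agonist read, cut at about 30% in these data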
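HEK293 Trex D2 cells, tetracycline-induced, o/n 30 C 5% CO2; no-wash Ca dye, RT 30–90 min; 10-cycle baseline, 23 nl cpd added, kinetic Ca read 180 s; agonist hits = positive Ca response.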
D2 PAM-2: D2 dopamine receptor (human) potentiation; 340,000 tested, 0.34% active; potentiation, % at 10 µM; HEK293 T-REx D2, calcium flux, EC20 dopamine potentiation; P14416; AID 485347;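 active = potentiation over 3 SD above the plate norm, cut at about 30% in these data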
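Potentiation of an EC20 dopamine calcium response is measured in a force-coupled, tetracycline-inducible Hek293 Trex D2 line. Compound-only kinetic reads over 180 s flag agonists before dopamine addition.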
D2 ag-2: human D2 receptor agonism in beta-arrestin assay; 360,000 tested, 0.084% active; AID 624465; activation, % (concentration not given with the values); P14416; DiscoveRx PathHunter D2 beta-arrestin, luminescence, 90 min; 100% = 57 uM dopamine signal; in the data active = activation above about 40%; inconclusive = between about 15% and that limit
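DiscoveRx PathHunter D2 beta-arrestin cells (2,100/well) attached overnight, then compound-stimulated 90 min at 37 C in HBSS/10 mM HEPES/0.1% Tween-20 buffer; beta-galactosidase complementation read by luminescence after 1 h at ambient temperature. Dopamine 57 uM final (EC100) as control.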
D2 antagonist: D2 dopamine receptor (human) antagonism. P14416. HEK293 TREx D2 cells, calcium flux, dopamine EC80. inhibition, % at 10 µM. 340,000 tested, 2% active. AID 485344; in the data active = inhibition above about 30%; inactive = below that, where a call was filed
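HEK293 T-REx D2 cells, tet-induced, calcium dye no-wash. Cpd pintool add, 180 s kinetic, then EC80 DA, 180 s kinetic. Ca flux read.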
D3 ag: activates human D3 dopamine receptor beta-arrestin recruitment; DiscoveRx D3 beta-arrestin cells, luminescence, 90 min; AID 720506; shares compounds with D2 ag-1; 2,300 tested, 4% active; Potency, µM (titrated, usually from 76.9 µM), hits mostly activators; also: nearly all actives have a fitted effect of over 70% in size
Target sequence (P35462 whole entry, looked up): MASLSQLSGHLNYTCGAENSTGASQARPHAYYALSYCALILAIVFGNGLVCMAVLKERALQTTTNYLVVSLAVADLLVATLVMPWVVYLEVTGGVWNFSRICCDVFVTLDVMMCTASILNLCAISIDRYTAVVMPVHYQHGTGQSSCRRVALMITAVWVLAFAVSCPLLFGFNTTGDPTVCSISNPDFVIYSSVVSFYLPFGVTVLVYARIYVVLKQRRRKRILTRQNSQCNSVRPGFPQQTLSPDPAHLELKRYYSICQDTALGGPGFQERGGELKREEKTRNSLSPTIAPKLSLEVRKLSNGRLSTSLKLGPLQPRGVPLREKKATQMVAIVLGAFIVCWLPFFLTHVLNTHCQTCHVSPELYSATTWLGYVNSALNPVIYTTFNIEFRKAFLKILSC
D2 ag-3: D2 receptor agonism, beta-arrestin counterscreen. shares compounds with D2 ag-1. DiscoveRx PathHunter D2 beta-arrestin, luminescence, 90 min; response scale: percent relative to full dopamine signal. Potency, µM (top dose mostly 76.9 µM), usual class: activators. 2,300 tested, 5.9% active. AID 720507; also: nearly all actives have a fitted effect of over 70% in size
Numbers stand for hits; . = inactive; ? = inconclusive; / = no result given. Unless noted, calls follow the shape of the dose curve; as a rule, active = well fitted activation curve with a large enough effect; inconclusive = small, poorly fitted or top-dose-only effect; inactive = flat fitted curve, though single readings scatter.

SMILES	D2 PAM-1	D2 ag-1	D2 PAM-2	D2 ag-2	D2 antagonist	D3 ag	D2 ag-3
O=C(CN1CCN(C/C=C/c2ccccc2)CC1)NC(=O)NC1CCCCC1	.	.	.	.	71	.	.
Cc1nc(N2CCOCC2)c2c(C(=O)N3CCN(c4cc(Cl)ccc4C)CC3)c(C)oc2n1	/	.	.	/	/	/	/
CN(Cc1cccc(F)c1)C(=O)c1cc(S(=O)(=O)N2CCOCC2)ccc1N1CCCC1	.	.	.	.	.	.	.
COc1cc2c(=O)n(Cc3ccccc3)c(=O)n(CC(=O)Nc3cc(C(F)(F)F)ccc3Cl)c2cc1OC	/	.	.	/	/	/	/
CCCCS(=O)(=O)c1nc(-c2ccc(Br)cc2)cc(-c2ccccc2)c1C#N	/	.	.	/	/	/	/
O=C(CCCN1CCC(O)(c2cccc(C(F)(F)F)c2)CC1)c1ccc(F)cc1	.	.	.	.	.	/	/
Cc1cccc(CN2C(=O)CC(c3ccc(Cl)cc3)c3c(C)nn(-c4nc(C)cc(C)n4)c32)c1 (stereo unspecified)	/	.	.	/	/	/	/
CCOC(=O)CC1=C(C(=O)OCC)C(c2cccnc2)C(C#N)=C(N)O1 (stereo unspecified)	.	.	.	.	.	/	/
CCC(CC)C(=O)NC1CC(=O)N(c2ccc3c(c2)OCCO3)C1 (stereo unspecified)	/	.	.	/	/	/	/
CCSc1nc(CC)c2c(c1C#N)CCCC2	.	56	.	.	.	.	.
O=C(CSc1ncc(-c2ccccc2)[nH]1)Nc1cccc(Br)c1	/	/	.	/	/	/	/
CSc1nc2ccccc2c(=O)n1C1CCOC(C)(C)C1 (stereo unspecified)	.	.	.	?	.	.	.
COc1ccc(NC(=O)C(C)N2CCN(C)CC2)cc1 (stereo unspecified)	.	79.1	.	.	.	.	.
CC(C)C(=O)Nc1ncc(Cc2cccc(Cl)c2)s1	.	.	.	.	.	/	/
CC(=O)c1ccc(NC(=O)C(C)N2CCN(C/C=C/c3ccccc3)CC2)cc1 (stereo unspecified)	.	.	.	.	47.0	?	.
C=CCn1c(-c2sc3nc(C)cc(C)c3c2N)n[nH]c1=S	.	.	.	.	32	.	.
O=C(Nc1nc2n(n1)C(c1ccccc1)C=C(c1ccccc1)N2)c1ccccc1 (stereo unspecified)	/	.	.	/	/	/	/
C=CCNCc1cccn1-c1ccccc1	.	.	.	.	.	.	.
COCCNC(=O)C1CCCN(Cc2ccccc2F)CC1 (stereo unspecified)	.	/	/	.	/	/	/
COc1ccc(S(=O)(=O)Nc2ccccc2OC)cc1NC(=O)Cc1cccs1	.	.	.	.	.	/	/
COc1cc(NC(c2ccccc2)c2ccccc2)cc(OC)c1OC	.	.	.	.	.	/	/
CCCc1nnc(NC(=O)COc2ccc3c(c2)OCO3)s1	.	.	.	.	.	/	/
O=C(NCCN1CCN(c2ccccc2)CC1)Nc1ccccc1Cl	.	63.5	.	.	34.6	?	.
CN(C)CCNC(=O)C12CC3(C)CC(C)(CC(C)(C3)C1)C2	.	.	.	.	.	.	.
CC(C)(CO)NS(=O)(=O)c1ccc2c(c1)Cc1cc(S(=O)(=O)NC(C)(C)CO)ccc1-2	.	.	.	.	.	.	.
SMILES	D2 PAM-1	D2 ag-1	D2 PAM-2	D2 ag-2	D2 antagonist	D3 ag	D2 ag-3
COc1ccc(C2NC(=O)NC(C)=C2C(=O)OCc2ccccc2)cc1 (stereo unspecified)	.	.	.	.	.	/	/
CN(C)c1ccc(CNC(=O)c2ccc(Cn3c(SCc4ccccc4)nc4cccnc43)cc2)cc1	/	.	.	/	/	/	/
Cc1ccc(S(=O)(=O)N2CCOCC2)cc1C(=O)NCc1ccccc1CN1CCCC1	.	/	/	.	/	/	/
CCOc1ccccc1CNC(=O)C1CCN(S(=O)(=O)c2c(C)noc2/C=C/c2ccccc2F)CC1	/	.	.	/	/	/	/
O=[N+]([O-])c1cc(/C=N/N/C(=N/c2ccccn2)c2ccccn2)ccc1O	.	.	.	.	.	.	.
Cn1c(=NC(=O)COc2ccccc2)sc2cccc(F)c21	.	.	.	.	.	.	.
COCc1c(C(=O)N2CCN(CCOc3ccccc3)CC2)oc2ccccc12	.	80	.	?	77	0.32µM	?
Cc1ccc(N(CC(=O)NC(C)(C)C)C(=O)CS(=O)CC(=O)Nc2ccc(F)cc2)cc1 (stereo unspecified)	.	.	.	.	.	/	/
COc1ccc(SCCN2CC[C@@H](C)CCC2=O)cc1	.	.	.	.	.	/	/
CCc1ccc(-n2c(=O)c3c(C)c(C(=O)N(C)C)sc3n(CC(=O)NCC3CCCO3)c2=O)cc1 (stereo unspecified)	.	.	.	.	.	/	/
O=C(Nc1ccccc1SC(=O)c1ccccc1)c1ccccc1	.	/	/	.	/	/	/
COc1ccc(NC(=O)CN(c2cccc(C)c2C)S(=O)(=O)c2ccccc2)cc1OC	/	.	.	/	/	/	/
Cc1cccc(NC(=O)NCCOCCn2c(=O)oc3ccccc32)c1C	/	.	.	/	/	/	/
COC(=O)Cc1ccc(NC(=S)N2CCN(c3cccc(O)c3)CC2)cc1	.	44	.	.	.	28µM	?
COc1cccc(CN(Cc2ccco2)c2cnc(S(C)(=O)=O)nc2C(=O)Nc2cccc(Cl)c2C)c1	/	/	.	/	/	/	/
CC(CCc1ccc(O)cc1)NC1C2CC3CC(C2)CC1C3 (stereo unspecified)	.	38	.	.	71	.	.
CCN1CCN(C(=O)CNC(=O)c2nn(-c3ccc(OC)cc3)c(=O)c3ccccc23)CC1	.	51	.	.	.	.	.
COc1ccc(/C(N)=N/OC(=O)c2ccco2)cc1	.	.	.	.	.	/	/
O=C(CN1CCN(c2ccccn2)CC1)NC1CCCC1	.	.	.	.	.	.	.
CCN(C(=O)CSc1ncccn1)c1c(N)n(Cc2ccccc2)c(=O)[nH]c1=O	.	.	.	.	.	.	.
CC(C)NC[C@@H](O)c1ccc(O)c(O)c1	.	.	.	.	.	?	.
CC1COc2ccccc2N1C(=O)c1ccccc1Cl (stereo unspecified)	.	41	.	?	.	.	.
